# Measurements published in PubChem BioAssay AID624169 (The Scripps Research Institute Molecular Screening Center, 2012).
# About 2,400 (0.67%) of roughly 360,000 compounds were called active. The entries come from a sample that favours actives as a whole. Values without a mark were called inactive.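 Rule for the calls: active = activation above a run cutoff, the mean activation of all tested compounds plus 3 SD (cut at about 14% in these data); inactive = the rest.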
# Target: 5-hydroxytryptamine receptor 2A (Mus musculus) (UniProt P35363)
# Experiment: mouse Htr2a agonists via beta-arrestin recruitment, primary screen, cell-based, luminescence (AID 624169);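 note: 0% = plate median of compound wells and 100% = 30 µM serotonin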
# Details: CHO-K1 mHTR2A beta-arrestin complementation, at 7.6 µM, stronger effect = higher value, percent of 30 µM serotonin response
# Sequence of 5-hydroxytryptamine receptor 2A (Mus musculus) (P35363 whole entry, looked up): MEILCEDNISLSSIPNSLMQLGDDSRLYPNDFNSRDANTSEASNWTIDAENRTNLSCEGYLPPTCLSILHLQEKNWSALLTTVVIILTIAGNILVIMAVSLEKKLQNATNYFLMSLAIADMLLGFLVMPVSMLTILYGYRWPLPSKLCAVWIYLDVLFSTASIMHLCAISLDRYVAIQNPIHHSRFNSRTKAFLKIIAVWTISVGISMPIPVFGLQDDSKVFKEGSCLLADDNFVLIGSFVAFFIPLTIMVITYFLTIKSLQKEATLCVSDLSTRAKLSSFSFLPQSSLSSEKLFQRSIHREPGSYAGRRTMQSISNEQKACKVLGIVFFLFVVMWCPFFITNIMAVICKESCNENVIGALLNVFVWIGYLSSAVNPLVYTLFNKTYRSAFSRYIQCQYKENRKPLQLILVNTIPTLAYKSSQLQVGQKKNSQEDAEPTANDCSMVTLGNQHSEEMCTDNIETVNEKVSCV
row,Structure (SMILES),activation
1,CCOc1cc(CN2CCCC(CO)(Cc3ccc(F)cc3F)C2)ccc1OC (stereo not drawn),-5.38%
2,Cn1c(=NC(=O)c2ccco2)sc2cccc(F)c21,2.52%
3,Cc1ccc(C)c(S(=O)(=O)N2CCN(c3ncnc4sccc34)CC2)c1,4.9%
4,COCCN(C(=O)c1ccccc1F)c1c(N)n(Cc2ccccc2)c(=O)[nH]c1=O,-0.11%
5,O=C(Nc1cccc2c1CCCC2)C1CCN(C(=O)NC2CCCCC2)CC1,2.77%
6,Cc1cccc(CN2CCN(C3CN(Cc4ccccc4)S(=O)(=O)C3)CC2)c1 (stereo not drawn),20.9% (active)
7,O=C(c1ccc2ccccc2n1)N1CCN(c2ccccc2Cl)CC1,7.25%
8,COC(=O)[C@]12CCCCC=C1N(CCC1=CCCCC1)C(=O)[C@H](CC(=O)NCC1CCCCC1)C2,19.2% (active)
9,CNc1ccc(SC#N)cc1,8.45%
10,O=S(=O)(c1ccc(OCC(O)CN2CCN(c3ccccc3Cl)CC2)cc1)N1CCOCC1 (stereo not drawn),22.4% (active)
11,CCn1cc(C(=O)N2CC=C(c3ccccc3)CC2)c(=O)c2ccc(C)nc21,-3.76%
12,COC(=O)[C@@H]1CCCN1C(=O)c1cc(COc2cccc3cccnc23)on1,2.24%
13,CCCCOCCCNC(=O)C[C@@H]1C[C@@]2(C(=O)OC)CCCCC=C2N(CCC2=CCCCC2)C1=O,-1.53%
14,Cc1ccc(N2C(=O)C3N=NN(CC(=O)N4N=C(c5cccc6ccccc56)CC4c4ccccc4)C3C2=O)cc1 (stereo not drawn),17.6% (active)
15,CC(=O)C1=C(O)C(=O)N(c2ccc(S(N)(=O)=O)cc2)C1c1ccccc1F (stereo not drawn),3.54%
16,COC(=O)c1ccc(CSc2nncn2C)cc1,4.16%
17,COC(=O)CC(=O)N1CCN(c2ccc(Cl)c(Cl)c2)CC1,34.5% (active)
18,CCOC(=O)c1ccc(NC(=O)CCn2c(=O)oc3ccccc32)cc1,-5.94%
19,O=C1CCCc2c1[nH]c1ccc(Br)cc21,1.31%
20,CCCCN1CC(N2CCN(Cc3cccc(C)c3)CC2)CS1(=O)=O (stereo not drawn),12.1%
21,C/C(=N\NC(=O)CSc1nc2ccccc2c(=O)n1-c1ccccc1C)c1cccs1,-1%
22,COc1cc(OC)c(OC)cc1CN1CCN(C(=O)c2cccc3ccccc23)CC1,0.49%

row,Structure (SMILES),activation
1,Cc1cccnc1C(NC(=O)C1CCN(Cc2ccc(Cl)c(Cl)c2)CC1)c1ccc(Cl)cc1 (stereo not drawn),16.4% (active)
2,CCOc1ccc(/C=C/C(=O)OCC(=O)c2ccccc2OC)cc1OC,-3.76%
3,Nc1c(N(Cc2ccco2)C(=O)c2cccc(F)c2)c(=O)[nH]c(=O)n1Cc1ccccc1,16.4% (active)
4,COC(=O)c1ccc(CSc2nncn2N)cc1,-0.96%
5,O=C(NCc1ccccc1)c1ccc(CNc2c(N3CCCC3)c(=O)c2=O)cc1,-2.51%
6,Cc1ccccc1NC(=O)C1CCN(C(=O)NC2CCCCC2)CC1,-2.36%
7,CC1=C(C(=O)N2CCOCC2)CC(CC(=O)NCC2CCCCC2)C(=O)N1Cc1ccc(F)cc1 (stereo not drawn),0.51%
8,C[C@H](CO)N1C[C@H](C)[C@@H](CN(C)S(=O)(=O)c2ccc(F)cc2)Oc2c(NC(=O)Nc3ccccc3)cccc2C1=O,1.16%
9,O=C(CN1C(=O)NC2(CCCCCC2)C1=O)Nc1ccc([N+](=O)[O-])cc1,-2.54%
10,CC(C)(C)SCCSC1=CC(=O)CC(c2ccccc2)C1 (stereo not drawn),-1.98%
11,CC(C)COP(=O)(c1ccc(N(C)C)cc1)C(Nc1ccccc1)c1cccnc1 (stereo not drawn),-1.14%
12,COc1ccc(C2c3[nH]c4ccccc4c3C[C@H]3C(=O)N(CC(C)C)CC(=O)N23)c(OC)c1 (stereo partly drawn),26.6% (active)
13,COc1ccc(OCCCC(=O)OC(C)C(=O)Nc2ccccc2[N+](=O)[O-])cc1 (stereo not drawn),9.6%
14,CC(C)c1nc(CNC(=O)CC2C(=O)NCCN2Cc2ccoc2)cs1 (stereo not drawn),2.97%
15,CC(=O)c1c(C)n([O-])c2ccccc2[n+]1=O,4.16%
16,CC(C)NC(=O)CSc1nnc(COc2ccccc2Cl)o1,0.27%
17,COc1cccc(C2c3[nH]c4ccccc4c3CCN2Cc2cccc(C)n2)c1 (stereo not drawn),-2.83%
18,O=C(COC(=O)c1ccc(S(=O)(=O)N2CCc3ccccc3C2)cc1)NC(=O)NCc1ccco1,-5.24%
19,CC(C)c1csc(CN2CCC(CO)(Cc3ccccc3)CC2)n1,-5.03%
20,CCOc1cc(C(=O)OCC(=O)Nc2cccc(C)c2)ccc1OCC(=O)N1CCOCC1,-2.12%
21,COC(=O)c1ccc2nc(-c3cccc(Br)c3)c(Cc3ccc(OC)cc3C)n2c1,-0.25%
22,O=Cc1cn(CCOc2ccc(F)cc2)c2ccccc12,-3.3%

row,Structure (SMILES),activation
1,CC(=O)c1sc(NC(=O)CCN2C(=O)C3CC=CCC3C2=O)nc1-c1ccccc1 (stereo not drawn),-2.19%
2,c1cnc(N2CCN(c3ccc4ccccc4n3)CC2)nc1,-1.28%
3,O=C(Cc1ccsc1)N1CCN(S(=O)(=O)c2cc(C(F)(F)F)cc(C(F)(F)F)c2)CC1,16.3% (active)
4,O=C(c1cccs1)N1CCN(Cc2ccc3c(c2)OCO3)CC1,25.9% (active)
5,COc1ccc2[nH]c(C)c(CCN(Cc3cccs3)C(=S)Nc3ccccc3OC)c2c1,10.5%
6,CCCCn1c(SCC(=O)N2CCCC2=O)nc2cc(S(N)(=O)=O)ccc21,0%
7,O=C(Nc1cccc2cccnc12)c1ccc2sc([C@H]3C[C@H](O)[C@@H](CO)O3)nc2c1,16.7% (active)
8,COc1ccccc1CNC(=O)Cn1c(=O)oc2cc(Cl)ccc21,-2.35%
9,O=C1CCc2cc(S(=O)(=O)N3CCC(C(=O)NCc4ccccc4Cl)CC3)ccc2N1,19.6% (active)
10,CNS(=O)(=O)c1cccc(C(=O)OCC(=O)N2c3ccccc3NC(=O)C2(C)C)c1,-2.19%
11,O=C(OCCOc1ccccc1F)c1cc(S(=O)(=O)N2CCOCC2)ccc1F,-6.59%
12,OC(COCCC12CC3CC(CC(C3)C1)C2)CN1CCCCC1 (stereo not drawn),-6.43%
13,Cn1nnnc1-c1cc(Cl)cc(Cl)c1,2.61%
14,CCOC(=O)/C=c1\s/c(=C\c2ccccc2OC)c(=O)n1CC(=O)N1CCOCC1,15.6% (active)
15,Cc1cccc(NC(=O)CSc2nnc(NC(=O)CN3CCOCC3)s2)c1,4.08%
16,c1ccc(-c2nnc3n2NC(c2ccc4c(c2)OCO4)S3)cc1 (stereo not drawn),-0.81%
17,O=C(CN(Cc1ccc(Br)cc1)S(=O)(=O)c1ccccc1)NCc1ccncc1,-1.63%
18,Cn1c2c(c(=O)n(C)c1=O)C1c3ccccc3OCC1C(C)(C)O2 (stereo not drawn),-0.33%
19,COC(=O)[C@@]1(Cc2ccc(F)cc2)[C@H]2c3cc(C(=O)N4CCCC4)n(Cc4ccc(OC(F)(F)F)cc4)c3C[C@H]2CN1C(=O)c1ccccc1,1.1%
20,O=C(O)c1ccc(S(=O)(=O)N2CCC(Cc3ccccc3)CC2)cc1,22.2% (active)
21,O=C(CCCCCn1c(=S)[nH]c2ccsc2c1=O)NC1CCCCC1,2.92%
22,CCc1ccc(CN(C)C(=O)C2CCC(=O)N(Cc3cccc(OC)c3)C2)nc1 (stereo not drawn),6.04%

row,Structure (SMILES),activation
1,Cc1ccccc1CN1CCC(C(=O)Nc2ccc(Oc3cccnc3)cc2)CC1,-1.91%
2,O=C(CNCc1cccs1)Nc1cc(S(=O)(=O)N2CCCC2)ccc1Cl,17.4% (active)
3,O=C(Cc1cccs1)NCc1cccc(C(F)(F)F)c1,-6.31%
4,Cc1ccc(CN2CCN(/N=C/c3cccnc3)CC2)c(C)c1,-3.83%
5,O=[N+]([O-])c1cccc(S(=O)(=O)N2CCCCCC2)c1,-1.72%
6,CN(C)[C@@H]1C(=O)C(C(N)=O)=C(O)[C@@]2(O)C(=O)C3=C(O)c4c(O)ccc(Cl)c4[C@@H](O)[C@H]3C[C@@H]12,15.9% (active)
7,COc1ccc(CN2CCN(C(=O)CCC(=O)Nc3nnc(C(C)C)s3)CC2)cc1F,10.4%
8,CCNC(=O)c1cc2c(c(-c3cccc(-c4cncnc4)c3)n1)[C@H](CCO)N(C(C)=O)C2,-0.81%
9,CCOC(=O)c1cc(-c2sc(NC(=O)c3ccccc3)nc2C)n(CCO)n1,-1.86%
10,O=C(CSc1nnc(Nc2ccccc2F)s1)NC1CCCC1,-5.06%
11,CC(=O)N1CCN(C(=O)c2cc(-c3ccc(Cl)s3)nc3ccccc23)CC1,-0.1%
12,Cc1ccc(C(=O)Nc2ccccc2-c2ccccc2)cc1S(=O)(=O)Nc1ccccc1,5.68%
13,COC(=O)COc1ccc(C2NC(=O)NC(C)=C2C(=O)NCc2ccccc2)cc1OC (stereo not drawn),-4.71%
14,Cc1cc(C(=O)OCC(=O)N2C(C)CCCC2C)c2ccccc2n1 (stereo not drawn),5%
15,Cc1ccc2nc(-c3ccncc3)cc(C(=O)Nc3ccncc3)c2c1,14.5% (active)
16,COc1ccc(/C=N/NC(=O)Cn2cc(C(F)(F)F)ccc2=O)cc1,-1.47%
17,COc1ccc(-c2nnc(SC(C)C(=O)NC3CC3)o2)cc1 (stereo not drawn),-2.06%
18,CCCCN(C(=O)COc1ccc(NC(C)=O)cc1)C1CCS(=O)(=O)C1 (stereo not drawn),-2.25%
19,Cc1cccc(NC(=O)c2cc(S(=O)(=O)N3CCC4(CC3)OCCO4)ccc2F)c1,-2.45%
20,COc1ccc(-c2ccc(CN3C(C(C)C)C(=O)N(Cc4cn(CC5CCCCC5)nn4)CCS3(=O)=O)cc2)cn1 (stereo not drawn),-1.52%
21,CCOC(=O)N1CCN(C(=O)C[C@@H]2C[C@@]3(C(=O)OC)CCCCC=C3N(CCC3=CCCCC3)C2=O)CC1,-5.86%
22,CN(N)c1nc(N2CCCC2)nc(N2CCCC2)n1,3.15%
